Assay outcomes (PubChem)
Most compounds without a hit are left out; they make up all but 2.9% or so of the library.
GRK2 aptamer HTS = human GRK2 inhibition via aptamer displacement; P25098; 330,000 tested, 0.59% active; bead flow cytometry, FAM-aptamer displacement from GRK2; inhibition of aptamer binding, % at 10 µM;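 active = inhibition of aptamer binding above 40%, roughly 3 SD of noise, on plates passing a quality check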;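 note: median bead fluorescence of bound FAM aptamer so fluorescent compounds give negative values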
MEKK2mut PB1 HTS = signal of MEK5 binding to mutant human MEKK2 PB1 domain. percent response, % at 10 µM. 290,000 tested, 0.35% active. bead flow cytometry, Alexa488-MEK5 binding to MEKK2 mutant; in the data active = percent response above about 24%, passing the limit was not always enough
B2AR ag = agonists of human beta-2 adrenergic receptor inducing internalization | P07550 | Am2.2-beta2AR cells, FAP receptor internalization, flow cytometry | response, % (no concentration beside the values) | 340,000 tested, 0.43% active;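 active = response above a set limit, near 3 SD of response in nonfluorescent compounds, cut at about 42% in these data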
Target sequence (P07550 whole entry, looked up): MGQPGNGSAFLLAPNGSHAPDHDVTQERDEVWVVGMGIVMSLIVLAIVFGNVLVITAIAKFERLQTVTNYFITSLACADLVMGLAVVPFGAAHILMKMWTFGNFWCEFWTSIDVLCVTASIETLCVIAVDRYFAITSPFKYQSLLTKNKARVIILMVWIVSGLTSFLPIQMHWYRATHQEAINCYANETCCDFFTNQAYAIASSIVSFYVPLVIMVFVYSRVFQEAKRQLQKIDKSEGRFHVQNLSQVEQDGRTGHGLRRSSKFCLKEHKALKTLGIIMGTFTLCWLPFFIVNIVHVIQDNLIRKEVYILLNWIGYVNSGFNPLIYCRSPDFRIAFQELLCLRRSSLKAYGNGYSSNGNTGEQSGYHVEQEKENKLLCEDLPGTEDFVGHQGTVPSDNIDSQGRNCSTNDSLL
MEKK3 PB1 HTS = raises or lowers MEK5 binding to the human MEKK3 PB1 domain | 290,000 tested, 1.4% active | binding response (% of control), % at 10 µM | bead-based flow cytometry, Alexa488-MEK5 binding to MEKK3; actives lie on both sides; 0 = blocked by unlabeled MEK5, 100 = vehicle | Q99759 | AID 1529;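 active = binding response more than 3 SD above or below the average of its plate-row segment, actives on both sides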;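 note: Alexa488 bead fluorescence after subtracting the streptavidin-only scavenger bead signal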
MEKK2wt PB1 HTS = raises or lowers MEK5 binding to wildtype human MEKK2 PB1 domain; Q9Y2U5; bead flow cytometry, Alexa488-MEK5 binding to MEKK2 WT; actives lie on both sides; binding response (% of control), % at 10 µM; 290,000 tested, 1.1% active; in the data active = binding response below about 67% or above about 130%
GRK2 inh confirm = human GRK2 inhibition confirmation, cherry pick 1 | AID 504451 | shares compounds with GRK2 aptamer HTS | aptamer displacement, % at 10 µM | bead-bound GRK2, FAM-aptamer displacement, flow cytometry | 2,000 tested, 4% active;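 active = aptamer displacement above 40%, near three times the noise of non-fluorescent compounds, on plates passing quality checks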;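 note: negative values mostly reflect intrinsic compound fluorescence rather than true enhancement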
Aptamer quench 1 = counter-screen for GRK2 aptamer inhibitors: fluorescent aptamer quenchers; shares compounds with GRK2 aptamer HTS; Fluorescent RNA aptamer beads, quenching, flow cytometry; active compounds read high; fluorescence change (kMESF span), kMESF (test concentration not listed); 110 tested, under 10 active;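 active = compounds whose bead fluorescence drops by more than 37 kMESF across the dose range, marking them as dye quenchers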
FAM quench CP1 = quenches fluorescent RNA aptamer, GRK2 hit artifact; 2,000 tested, under 10 active; shares compounds with GRK2 aptamer HTS; fluorescence response (% of DMSO), % at 10 µM; Carboxyfluorescein RNA aptamer on beads, flow cytometry quenching; active compounds read low;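 active = compounds that quench the bead-bound fluorescent RNA probe, cutting fluorescence to under half of the solvent control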;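 note: counterscreen run without GRK2 so only probe quenching by compound is measured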
GRK2 confirm 2 = confirmation of human GRK2 inhibitors binding RNA aptamer site; shares compounds with GRK2 aptamer HTS; bead-bound GRK2, FAM-aptamer displacement, flow cytometry; inhibition of aptamer binding, % at 10 µM; 360 tested, under 10 active; AID 504782;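 active = inhibition of aptamer binding above 40%, about triple the noise seen with nonglowing compounds, on plates passing quality control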;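 note: negative values mostly come from compounds that fluoresce themselves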
FAM quench CP2 = quenches fluorescent RNA aptamer, GRK2 hit artifact; carboxyfluorescein RNA aptamer beads, flow cytometry quenching; active compounds read low; AID 588494; 360 tested, under 10 active; fluorescence response vs DMSO, % at 10 µM; shares compounds with GRK2 aptamer HTS;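 active = response vs DMSO under 50%, meaning signal dropped by over half, treated as fluorescence quencher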;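 note: labelled aptamer on streptavidin beads without GRK2 as a quench counter-screen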
Large screens that a line does not name were inactive (follow-up assays come after a bar, where shown).

COC(=O)c1cc(-c2ccc(Br)cc2)n[nH]1	GRK2 aptamer HTS 54 | GRK2 inh confirm inactive | FAM quench CP1 inactive
Oc1c(Br)cc(Br)cc1C=NCc1ccc(F)cc1	GRK2 aptamer HTS 41 | GRK2 inh confirm inactive | FAM quench CP1 inactive
COc1ccc(CCN2CC(C(=O)N(C)CCOc3ccccc3)CCC2=O)cc1 (configuration not stated)	none | GRK2 inh confirm inactive | FAM quench CP1 inactive
Cc1cc(C=O)c(C)n1-c1cccc(C(=O)O)c1	none
CC(=O)N1CCCc2cc(S(=O)(=O)N3CCCC(C(=O)NCc4ccccc4Cl)C3)ccc21 (configuration not stated)	none
CCOc1ccccc1/C=N/NC(=O)C[n+]1ccccc1	none (no result: MEKK2mut PB1 HTS, MEKK3 PB1 HTS, MEKK2wt PB1 HTS)
Cc1cc(C)cc(NC(=O)c2cccc(NC(=O)c3ccco3)c2)c1	none (no result: MEKK2mut PB1 HTS, MEKK3 PB1 HTS, MEKK2wt PB1 HTS) | GRK2 inh confirm inactive | FAM quench CP1 inactive
COc1ccc(OC)c(C(C)NC(=O)Nc2cccc(C(C)=O)c2)c1 (configuration not stated)	none
O=C(O)CC(NC(=O)C12CC3CC(CC(C3)C1)C2)c1ccc(F)cc1 (configuration not stated)	GRK2 aptamer HTS 88 | GRK2 inh confirm inactive | FAM quench CP1 inactive
Cc1cc(CNC(=O)CC2C(=O)NCCN2Cc2ccc(-c3ccccc3)cc2)nn1C (configuration not stated)	none | GRK2 inh confirm inactive | FAM quench CP1 inactive
COc1cccc(/C=N/NC(=O)CC2C(=O)NN=C2C)c1O (configuration not stated)	GRK2 aptamer HTS 66 | GRK2 inh confirm inactive | FAM quench CP1 inactive
CCC(=O)C(C#N)(c1ccc(OC)c(OC)c1)C(C)C (configuration not stated)	none (no result: MEKK2mut PB1 HTS, MEKK3 PB1 HTS, MEKK2wt PB1 HTS)
Cc1cc(C(=O)N2CCc3ccccc32)c2cc(F)ccc2n1	GRK2 aptamer HTS 76.0 | GRK2 inh confirm inactive | FAM quench CP1 inactive
O=C(NCCCCCCNC(=O)OCc1ccccc1)OCc1ccccc1	none (no result: GRK2 aptamer HTS, MEKK2mut PB1 HTS, MEKK3 PB1 HTS, MEKK2wt PB1 HTS)
O=C1NCCN(Cc2ccc(F)cc2)C1CC(=O)N1CC=C(c2ccccc2)CC1 (configuration not stated)	none
O=C(NCc1ccccn1)C1COc2ccccc2O1 (configuration not stated)	GRK2 aptamer HTS 90 | GRK2 inh confirm inactive | FAM quench CP1 inactive
Cc1cc(N/N=C/c2ccccc2F)nc(NCc2ccccc2)n1	none
CN(CCOc1ccccc1)C(=O)C1CCC(=O)N(CCc2ccc(Cl)cc2)C1 (configuration not stated)	none | GRK2 inh confirm inactive | FAM quench CP1 inactive
CC(=O)Nc1ccc(S(=O)(=O)N(C)c2ccc(OCC(=O)NCCc3ccccc3F)cc2)cc1	none (no result: GRK2 aptamer HTS, MEKK2mut PB1 HTS, MEKK3 PB1 HTS, MEKK2wt PB1 HTS)
O=c1c2c3c(sc2nc(NCCO)n1CCc1ccccc1)CCCCC3	GRK2 aptamer HTS 90.0 | GRK2 inh confirm inactive | FAM quench CP1 inactive
CC(=O)Nc1ccc2c(c1)C(=O)c1ccc(Cl)cc1-2	none (no result: GRK2 aptamer HTS, MEKK2mut PB1 HTS, MEKK3 PB1 HTS, MEKK2wt PB1 HTS)
Cc1ccc(C(=O)CN2C(=O)NC3(CCc4ccccc43)C2=O)s1 (configuration not stated)	none (no result: MEKK2mut PB1 HTS, MEKK3 PB1 HTS, MEKK2wt PB1 HTS)
CC1CCN(C(=O)c2[nH]cnc2C(=O)Nc2cccc(Cl)c2)CC1	none (no result: MEKK2mut PB1 HTS, MEKK3 PB1 HTS, MEKK2wt PB1 HTS) | GRK2 inh confirm inactive | Aptamer quench 1 inactive | FAM quench CP1 inactive
Cc1ccc(S(=O)(=O)N(C)C)cc1NC(=O)COC(=O)COc1ccc2c(C)cc(=O)oc2c1	none (no result: MEKK2mut PB1 HTS, MEKK3 PB1 HTS, MEKK2wt PB1 HTS)
CN1C(=O)C(C)(C)c2cc(S(=O)(=O)N3CCCC(C(=O)NCc4ccccc4Cl)C3)ccc21 (configuration not stated)	none | GRK2 inh confirm inactive | FAM quench CP1 inactive
CCNc1ccc(S(=O)(=O)N(C)C)cc1[N+](=O)[O-]	GRK2 aptamer HTS 66.0 | GRK2 inh confirm inactive | FAM quench CP1 inactive
CCOC(=O)CC(NC(=O)c1cc2cc(Br)ccc2oc1=O)c1cccc([N+](=O)[O-])c1 (configuration not stated)	GRK2 aptamer HTS 78 | GRK2 confirm 2 inactive | FAM quench CP2 inactive
Cc1ccc2cc(CN(Cc3nnnn3Cc3ccco3)CC3CCCO3)c(=O)[nH]c2c1C (configuration not stated)	GRK2 aptamer HTS 64.0 | GRK2 inh confirm inactive | FAM quench CP1 inactive
O=C(Nc1cccc(Cl)c1)c1cc(N=Nc2ccc([N+](=O)[O-])cc2Cl)ccc1O	GRK2 aptamer HTS 46 | GRK2 inh confirm inactive | FAM quench CP1 inactive
CSc1ccccc1C(=O)NCCCn1ccnc1	GRK2 aptamer HTS 100 | GRK2 inh confirm inactive | FAM quench CP1 inactive
Fc1ccc2cc(-c3ccccc3F)ncc2c1	GRK2 aptamer HTS 100.0 (no result: MEKK2mut PB1 HTS, MEKK3 PB1 HTS, MEKK2wt PB1 HTS) | GRK2 confirm 2 inactive | FAM quench CP2 inactive
CCC(C)c1ccc(NC(=O)N2CCN(C(=O)C3CCCO3)CC2)cc1 (configuration not stated)	none
CC12CCC3C(CCC4N(CCO)CCC34C)C1CCC2O (configuration not stated)	GRK2 aptamer HTS 49 | GRK2 inh confirm inactive | FAM quench CP1 inactive
CC(=O)NCCC(=O)Nc1nc2c(ccc3ccccc32)s1	none | GRK2 confirm 2 inactive | FAM quench CP2 inactive
OC[C@@H](O)[C@H](O)C(/C=N/Nc1ccccc1)=N\Nc1ccccc1	none | GRK2 inh confirm inactive | FAM quench CP1 inactive
COc1cccc(C(=O)Nc2cccc(-c3ccc(N4CCOCC4)nn3)c2)c1OC	none (no result: MEKK2mut PB1 HTS, MEKK3 PB1 HTS, MEKK2wt PB1 HTS) | GRK2 inh confirm inactive | FAM quench CP1 inactive
O=C(Nc1cccc(-c2ccc(N3CCOCC3)nn2)c1)c1ccc(F)cc1F	none (no result: MEKK2mut PB1 HTS, MEKK3 PB1 HTS, MEKK2wt PB1 HTS) | GRK2 inh confirm inactive | FAM quench CP1 inactive
CC(C)(CNC(=O)c1cc(-c2ccc(Cl)s2)nc2ccccc12)N1CCOCC1	GRK2 aptamer HTS 52 (no result: MEKK2mut PB1 HTS, MEKK3 PB1 HTS, MEKK2wt PB1 HTS) | GRK2 inh confirm inactive | FAM quench CP1 inactive
CCOC(=O)C1(CCc2ccccc2)CCN(C(=O)c2cnc(C)cn2)CC1	none
C=C(C)C(=O)Nc1cccc(C2=NOC3(C2)C[C@H](C(N)=O)N(C(=O)/C=C/C)C3)c1 (some centres not stated)	GRK2 aptamer HTS 70 | GRK2 inh confirm 50 | Aptamer quench 1 inactive | FAM quench CP1 inactive
CC(=O)c1ccc(OCCCC(=O)NC2=NCCS2)cc1	none | GRK2 inh confirm inactive | FAM quench CP1 inactive
CCOC(=O)C1=C(C)Nc2nc3ccccc3n2C1c1ccc(O)cc1 (configuration not stated)	none
Cc1ccc(S(=O)(=O)NCCCNS(=O)(=O)c2ccccc2Br)cc1	none (no result: MEKK2mut PB1 HTS, MEKK3 PB1 HTS, MEKK2wt PB1 HTS)
CC(=O)NCCC(=O)Nc1nc(-c2ccc3ccccc3c2)cs1	none (no result: GRK2 aptamer HTS)
CCN(Cc1ccccc1)C(=O)CC(=O)N(CC)Cc1ccccc1	none
CCC(=O)NS(=O)(=O)c1ccc(-c2c(-c3ccccc3)noc2C)cc1	none (no result: GRK2 aptamer HTS, B2AR ag)
CC(C)(C)OC(=O)C[C@@H]1C/C=C\C[C@H](CC(=O)N(CCO)Cc2ccccc2)C(=O)NC[C@H](c2ccccc2)OC1=O	none (no result: MEKK2mut PB1 HTS, MEKK3 PB1 HTS, MEKK2wt PB1 HTS)
Cc1ccc2c(c1)C(c1ccc(N3CCOCC3)cc1)=NNC(c1cccs1)=N2	GRK2 aptamer HTS 100 | GRK2 inh confirm inactive | FAM quench CP1 inactive
